# Screen size: about 200,000 compounds; about 3,000 (1.5%) were called active. The list comes from a sample in which actives are over-represented; it also holds similar structures and randomly drawn compounds. Unmarked numbers belong to inactive results.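 Rule for the calls: active = inhibition above about 50% when tested at 10 µM (limit read from the data); inactive = the rest.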
# Molecular target: Luciferin 4-monooxygenase (Photinus pyralis) (UniProt P08659)
# Test: inhibition of purified FLuc reporter enzyme – biochemical, luminescence, ATPLite, artefact control for luciferase-based inhibitor screens, primary screen (AID 1006)
# Conditions: ATPLite firefly luciferase biochemical luminescence, 10 min; at 10 µM; active compounds read high
# Luciferin 4-monooxygenase (Photinus pyralis), sequence (P08659 whole entry, looked up): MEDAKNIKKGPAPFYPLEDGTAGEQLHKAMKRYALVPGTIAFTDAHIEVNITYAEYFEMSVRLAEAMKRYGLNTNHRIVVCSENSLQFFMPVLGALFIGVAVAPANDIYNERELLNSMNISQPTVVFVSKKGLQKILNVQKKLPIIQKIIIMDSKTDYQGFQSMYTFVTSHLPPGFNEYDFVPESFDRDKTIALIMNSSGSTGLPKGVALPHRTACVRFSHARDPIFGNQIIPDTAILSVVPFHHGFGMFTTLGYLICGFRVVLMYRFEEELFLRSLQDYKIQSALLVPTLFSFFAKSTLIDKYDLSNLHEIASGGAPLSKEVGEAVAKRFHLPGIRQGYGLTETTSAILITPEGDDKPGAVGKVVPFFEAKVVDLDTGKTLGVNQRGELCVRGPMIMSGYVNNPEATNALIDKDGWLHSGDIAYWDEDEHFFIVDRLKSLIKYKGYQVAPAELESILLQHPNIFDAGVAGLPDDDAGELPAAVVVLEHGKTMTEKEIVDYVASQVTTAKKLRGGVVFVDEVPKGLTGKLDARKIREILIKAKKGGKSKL
row,SMILES,inhibition
1,CCOc1cccc(-n2nnnc2-c2ccc(OC)cc2)c1,-0.7%
2,COc1ccc(-c2cc(C(=O)n3cnc4ccccc43)c3ccccc3n2)cc1,36.7%
3,O=C(c1cncc(Br)c1)N1CCN(c2ccc([N+](=O)[O-])cc2)CC1,-0.9%
4,COCC1CCCN(Cc2nc(-c3ccc4c(c3)OCO4)no2)C1 (configuration not stated),0.8%
5,O=C(Oc1cccnc1)c1cc2ccccc2oc1=O,-6.1%
6,FC(F)(F)c1cnc(Oc2ccccc2-c2nnc(-c3ccc(Cl)cc3)o2)c(Cl)c1,-1.6%
7,CCN(CC)S(=O)(=O)c1cccc(C(=O)Nc2ccccc2)c1,-4.6%
8,Fc1cccc(Cc2noc(CN3CCN(c4cnccn4)CC3)n2)c1,-8.2%
9,CC(NC(=O)Nc1ccc2c(c1)OCO2)c1ccncc1 (configuration not stated),-4.9%
10,O=C(NCC(O)c1ccc([N+](=O)[O-])cc1)C1CCCCC1 (configuration not stated),-2.2%
11,CCOc1ccc(-n2cnnn2)cc1S(=O)(=O)N1CCC(C)CC1C (configuration not stated),-3.6%
12,O=C(CCc1ccccc1)NNC(=O)c1ccc(Br)cc1,-1.3%
13,CN1CCN(c2ccc(NC(=O)c3ccc4c(c3)OCCO4)cc2Cl)CC1,51.8% (active)
14,O=C(CCN1C(=O)C2C3C=CC(C3)C2C1=O)Oc1ccc2ccccc2c1 (configuration not stated),-3.9%
15,COc1ccc(NC(=O)Nc2ccc3nc(C)c(C)nc3c2)cc1,-4.8%
16,Cc1ccc(-c2nc3ccccc3[nH]2)cc1NC(=O)c1sc2ccccc2c1Cl,-3%
17,CCc1ccc(-c2cc(C(=O)NN3CCN(C)CC3)c3ccccc3n2)cc1,63% (active)
18,CN(C)/N=C/c1cn(-c2ccccc2)nc1-c1cccnc1,5.7%
19,COc1cccc(-c2nc3cc(C)ccc3o2)c1,82.8% (active)
20,c1csc(-c2nnc(COc3ccc4c(c3)OCO4)o2)c1,5.4%
21,COc1cccc(C(=O)NNC(=O)c2ccccc2Br)c1,2.9%
22,OCCCN1c2ccccc2Nc2nnc(-c3ccccc3)cc21,57.2% (active)
23,COc1cccc(/C=N\NC(=O)C2=NNC(=O)C2C)c1O (configuration not stated),83.5% (active)
24,c1ccc(-c2cn3cccnc3n2)cc1,2.6%
25,S=c1[nH]nc(/C=C/c2ccccc2)o1,7.5%
26,N/C(=N\OC(=O)c1ccc([N+](=O)[O-])cc1)c1ccccn1,91.5% (active)

row,SMILES,inhibition
1,COc1ccc(C(=S)Nc2ccccc2)cc1,8.7%
2,O=C(c1cc(Cl)cc(Cl)c1)N1CCC(=O)N(C(COCc2ccccc2)Cc2ccccc2)CC1 (configuration not stated),-9.5%
3,CCO[C@H]1OC(C(=O)Nc2ccccc2)=C[C@@H](C2CC2)[C@@H]1CCCO,-0.3%
4,O=C(CSc1ccccc1)Nc1ccc(C(=O)Nc2cccc(O)c2)cc1,1.9%
5,CCOc1ccc(-c2n[nH]c(C)c2-c2ccccn2)c(O)c1,-3.7%
6,CCCN(CC(=O)Nc1ccc(OC)c(OC)c1)CC(=O)Nc1ccc(F)c(F)c1F,8.5%
7,CCO[C@H]1OC(C(=O)O)=C[C@@H](C2CCCCC2)[C@@H]1CCCO,-12%
8,Cc1ccccc1-n1nc(C)c2c1N=C1C(Cl)=CC(Cl)=CN1C2c1ccc(C(=O)O)cc1 (configuration not stated),-0.1%
9,O=C(c1cn(-c2ccccc2)nc1-c1cc2ccccc2oc1=O)N1CCOCC1,-8.2%
10,O=C(O)/C=C/c1ccc(OCCCF)cc1,-2.5%
11,Cc1ccc(NC(=S)N(Cc2ccco2)C(C)c2cccs2)cc1 (configuration not stated),3.7%
12,COc1ccc(NC(=O)c2ccc(OC)cc2)cc1,63.1% (active)
13,CC(=O)Nc1ccc(/C=N/NC(=O)c2cccs2)cc1,42.4%
14,O=C(NCc1ccco1)c1cccn2c(=O)c3c4c(sc3nc12)CCCC4,-5.5%
15,O=c1c2ccccc2nc2n1C1(CCCCC1)Cc1ccccc1-2,-6.3%
16,O=C(/C=C/c1ccccc1)c1ccoc1,14%
17,Cc1cccc(NC(=O)Nc2ccc3c(c2)OCO3)n1,55% (active)
18,COc1ccc(-c2csc(Cc3nc(O)cs3)n2)cc1,4.6%
19,COc1ccc(C(=O)Nc2ccc3c(c2)OCO3)cc1OC,28.8%
20,CCOc1ccc(S(=O)(=O)N/N=C(\C)c2ccc(Cl)c(Cl)c2Cl)cc1,1.5%
21,Cc1ccc(N/C=C/C(=O)c2ccccc2)cc1C,91.4% (active)
22,C/C(=N/NC(=O)CSc1ccccn1)c1ccc([N+](=O)[O-])cc1,-6.6%
23,Cc1cc(C)nc(/N=C2\NC(=O)CC(C(=O)O)N2c2ccc(Cl)cc2Cl)n1 (configuration not stated),-5.6%
24,Cn1c(=NC(=O)CSCC(=O)N2CCOCC2)sc2ccccc21,-1.3%
25,COc1c(Cl)cc(C(=O)Nc2ccc(Cl)cn2)cc1Cl,-5.9%
26,CC(C)C1Nc2c(C(=O)O)cccc2C(Nc2ccccc2C(=O)O)C1(C)C (configuration not stated),0.1%
